Most compounds without a hit are left out; they make up all but 2.4% or so of the library.
AmpC inh no det = Promiscuous and Specific Inhibitors of AmpC Beta-Lactamase (assay without detergent). P00811. AmpC nitrocefin hydrolysis, absorbance 480 nm, no detergent. Potency, µM (top dose mostly 28.7 µM), inactives show at the top dose activity change, negative = inhibition. hit rate 1.8% among 71,000; note: % of control where 0% means no effect
Target sequence (P00811 whole entry, looked up): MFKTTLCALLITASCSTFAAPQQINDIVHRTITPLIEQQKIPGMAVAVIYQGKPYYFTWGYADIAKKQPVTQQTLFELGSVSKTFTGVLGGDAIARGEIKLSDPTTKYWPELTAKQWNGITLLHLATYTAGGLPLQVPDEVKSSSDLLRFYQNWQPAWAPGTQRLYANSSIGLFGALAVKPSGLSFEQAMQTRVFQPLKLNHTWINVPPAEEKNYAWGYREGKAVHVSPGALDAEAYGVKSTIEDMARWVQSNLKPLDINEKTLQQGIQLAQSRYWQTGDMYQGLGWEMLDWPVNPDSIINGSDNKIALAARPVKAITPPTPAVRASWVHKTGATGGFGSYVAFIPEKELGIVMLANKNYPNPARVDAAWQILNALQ
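AmpC, 20 mM phosphate pH 7.0; 15 min cpd preinc, RT; start with nitrocefin (800 uM stock); A480 kinetic read, 20 s intervals, 4 min. No-enzyme wells = negative control.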
SmPrx2 inh = Schistosoma Mansoni Peroxiredoxins (Prx2); Potency, µM; S. mansoni Prx2 activity coupled to TGR/GSH (TGR is thioredoxin glutathione reductase), NADPH fluorescence loss, qHTS; Schistosoma mansoni peroxiredoxin 2 (Prx2); hit rate 0.07% among 65,000
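qHTS, coupled TGR/Prx2 format; 15 min compound preincubation at RT; reaction started with H2O2 (2.5 mM aliquot); kinetic NADPH fluorescence decrease, ex 365/em 450 nm.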
LT uptake inh = qHTS Assay for Anthrax Lethal Toxin Internalization | Cells, anthrax lethal toxin internalization, FRET ratio (460/530) | Potency, µM (series often up to 40 µM), inactives show top-dose activity change, negative = inhibition, most hits filed as inhibitors | hit rate 0.67% among 70,000; note: % is set by controls: 0 for no effect and ±100 for the full control effect; nearly all actives have a fitted effect of over 50% in size
AmpC inh det = Promiscuous and Specific Inhibitors of AmpC Beta-Lactamase (assay with detergent) | purified AmpC, nitrocefin hydrolysis with detergent | Potency, µM (series often up to 28.7 µM), without a hit: at the highest dose activity change, negative = inhibition | hit rate 0.09% among 71,000; active = well fitted curve in the direction sought with a large enough effect; inconclusive = small, poorly fitted or top-dose-only effect; note: % is set by controls: 0 for no effect and ±100 for the full control effect
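E. coli AmpC (5.3 nM) in 20 mM phosphate pH 7.0 with 0.01% Triton X-100, preincubated 15 min RT with compound; nitrocefin (2 uL of 800 uM stock) hydrolysis followed by 480 nm absorbance every 20 s over 4 min.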
* = called active by the depositor; ? = inconclusive; nt = no result shown; ! = not confirmed by another sample; [ ] = dose if it differs, or a comment. Unless noted, calls come from the whole dose curve. Potency is the fitted concentration of half-maximal effect.

SMILES | AmpC inh no det | SmPrx2 inh | LT uptake inh | AmpC inh det
Cc1nc2c3ccccc3n(CC(=O)c3ccc(F)cc3)c(=O)n2n1 | 3.98µM*[single pt active] | >57 | ? | 13.8%
CCCCn1nnc(NC(=O)COc2cc(C)ccc2C(C)C)n1 | 25.6% | >57 | 10µM* | -3.4%
COc1cc(Cc2cnc(N)nc2N)cc(OC)c1OC | 6.31µM*! | >57 | ? | -1.2%
CN(C(=O)c1ccccc1C(=O)O)C1CC(C)(C)NC(C)(C)C1 | -5.4% | >57 | -11.8% | 11.1%
Cc1cccc(N2CSC3=C(C#N)C(c4ccc(C)o4)CC(=O)N3C2)c1 (stereo not drawn) | 15.8µM* | >57 | nt | -10.7%
Cc1cccc(NC(=O)NCCN2C(=O)C3C4C=CC(C4)C3C2=O)c1 (stereo not drawn) | 3.98µM*[single pt active] | >57 | -7.7% | 11.2%
COc1ccc2c(c1)c(CCN1CCOCC1)c(C)n2C(=O)c1cccc(Cl)c1Cl | nt | nt | 12.6µM* | nt
O=C(O)/C=C\c1ccc[c]([Sb](=[O])([OH])[OH])c1 | -2.9%[5.75 µM] | >57 | -19.2%[8 µM] | -7.6%[5.75 µM]
CCOC(=O)C1CCN(c2c(N3CCN(c4ccccc4OC)CC3)c(=O)c2=O)CC1 | 10.7% | >57 | -6.0% | 6.7%
CCc1c2c(nc3cccc(OC)c13)OC(CC)C2 (stereo not drawn) | 14.5% | >57 | -9.8% | -4.7%
Cc1ccc(N2C(=O)c3ccc(C(=O)NCCN4CCOCC4)cc3C2=O)cc1 | 52.9% | >57 | -21.2% | -2.4%
COc1ccc(NC(=O)Nc2nnc(N3CCCCC3C)s2)cc1OC (stereo not drawn) | 3.98µM*[single pt active] | nt | 4.5% | 18.5%
N#CCCCC[N+]12CN3CN(CN(C3)C1)C2 | -4.5%[5.75 µM] | >57 | ? | -3.9%[5.75 µM]
COCCn1c(=O)cnc2cnc(OC)nc21 | 2.1% | >57 | -0.6% | 0.4%
Cc1cccc(C2CC(c3ccc(Cl)cc3)Nc3nc(N)nn32)c1 (stereo not drawn) | 3.98µM*[single pt active] | >57 | -2.1% | 12.3%
Cc1ccc(Cn2ccc(NC(=O)c3cc(-c4ccc(Cl)cc4)on3)n2)cc1 | -10.2% | >57 | -3.2% | 9.3%
CC1C(=O)CC(c2ccccc2)N(C)C1c1ccccc1 (stereo not drawn) | 3.98µM*[single pt active] | >57 | ? | 13.6%
COc1ccccc1N1CSC2=C(C#N)C(c3ccc(SC)cc3)CC(=O)N2C1 (stereo not drawn) | 2.51µM* | >57 | ? | 10.8%
CCN(CC)CCO[C@H]1CC[C@@]2(C)C(=CC[C@@H]3[C@H]2CC[C@]2(C)C(=O)CC[C@H]32)C1 | 43.8% | >57 | 25.1µM* | -2.0%
CN(Cc1cccc2ccccc12)Cc1cccc2ccccc12 | -1.8%[5.75 µM] | >57 | -8.8%[8 µM] | -3.1%[5.75 µM]
CO[C@@H]1CC[C@@]2(C)[C@@H](CC[C@@]3(C)[C@H]2CC=C2[C@H]4CC(C)(C)[C@H](O)[C@@H](OC(C)=O)[C@]4(CO)[C@H](O)C[C@]23C)[C@@]1(C)CO (tested in a mixture with another compound) | 100.3%[12.8 µM] | >57 | -7.5%[3.58 µM] | -3.3%[12.8 µM]
CS(=O)(=O)c1nc(-c2ccco2)cc(C(F)(F)F)n1 | -6.4% | >57 | 10µM* | 12.9%
COc1ccc2cc(C(=O)CCC(=O)O)ccc2c1 | 0.0%[5.75 µM] | >57 | -3.9%[8 µM] | -5.9%[5.75 µM]
C[C@@]12CC[C@H]3[C@@H](CC=C4C[C@H](OS(=O)(=O)O)CC[C@]43C)[C@H]1CCC2=O | 4.9% | >57 | ? | -1.0%
COc1ccc(S(=O)(=O)N(CCCN2CCCC2=O)Cc2cc3cc(C)c(C)cc3[nH]c2=O)cc1 | 155.8% | 58.2* | 16.1% | -2.4%
SMILES | AmpC inh no det | SmPrx2 inh | LT uptake inh | AmpC inh det
O=C1CCc2cc(S(=O)(=O)NC(Cc3ccccc3)C(=O)NCC3CCCO3)ccc2N1 (stereo not drawn) | 3.98µM*[single pt active] | >57 | 4.1% | 13.3%
Cc1ccc(S(=O)(=O)N2CCC(C(=O)O)(c3ccccc3)CC2)cc1 | 1.0%[5.75 µM] | >57 | 1.1%[8 µM] | -0.9%[5.75 µM]
CCOC(=O)N1CCC(NC(=O)c2ccc3c(c2)N(C)CCS3)CC1 | 48.5% | >57 | ? | 0.2%
CCCN1C(=O)c2cc(C(=O)Nc3ccccc3CC)ccc2C1O (stereo not drawn) | 3.98µM*[single pt active] | >57 | -11.3% | 13.4%
CSc1nc(-c2ccco2)nn1C(=O)c1ccc(C)cc1 | 3.98µM*[single pt active] | >57 | ? | 11.7%
C[C@@H]1O[C@H](O[C@H]2C[C@@H](O)[C@]3(CO)[C@H]4[C@H](O)C[C@]5(C)[C@@H](C6=CC(=O)OC6)CC[C@@]5(O)[C@H]4CC[C@]3(O)C2)[C@@H](O)[C@H](O)[C@H]1O | -2.6% | >57 | ? | 0.9%
COc1ccccc1NC(=O)NCCCN1CCN(c2cccc(Cl)c2)CC1 | 3.98µM*[single pt active] | >57 | ? | 12.2%
CCOC(=O)N1CCC(NC(=O)C2CCCN(S(=O)(=O)c3cccnc3)C2)CC1 (stereo not drawn) | 3.98µM*[single pt active] | >57 | -4.6% | 12.3%
COc1ccc(C2CC(=O)N3CN(c4ccccc4F)CSC3=C2C#N)cc1OC (stereo not drawn) | 0.6% | >57 | 9.7% | 13.3%
Cc1ccc2c(c1)NC(=O)C(CC(=O)NCc1cccnc1)O2 (stereo not drawn) | 3.98µM*[single pt active] | >57 | -25.1% | 9.9%
O=C(NCCN1CCCC1)C1(S(=O)(=O)c2ccc(Cl)cc2)CC1 | -3.8% | >57 | -0.5% | -3.8%
CCCCN1CSC(=S)N(Cc2ccccc2)C1 | -0.6%[5.75 µM] | >57 | ? | -2.8%[5.75 µM]
CC1=CC(=O)C2=C(C)CC[C@@H]3[C@H](OC(=O)[C@H]3C)[C@H]12 | 8.5% | >57 | ? | -1.4%
Cc1cc(Cl)ccc1OCC(=O)Nc1ccccc1N1CCOCC1 | 7.7% | >57 | 15.8µM* | -3.3%
COc1ccc(OC)c(C2CC(=O)N3CN(c4cccc(Cl)c4)CSC3=C2C#N)c1 (stereo not drawn) | -23.2% | >57 | -29.8% | 7.5%
CCOC(=O)c1ccc(NC(=O)Nc2ccc(S(N)(=O)=O)cc2)cc1 | -20.2% | >57 | nt | -4.3%
COc1cc([C@H](O)CO)ccc1O | -11.7% | >57 | -7.1% | -1.1%
CC(C)CC(NS(=O)(=O)c1ccc2c(c1)oc(=O)n2C)C(=O)NCc1cccnc1 (stereo not drawn) | 3.98µM*[single pt active] | >57 | -6.6% | 13.7%
O=C(CCc1ccc(O)cc1)c1c(O)cc(O)cc1O[C@@H]1O[C@@H](CO)[C@@H](O)[C@@H](O)[C@H]1O | -2.2% | >57 | -1.0% | 11.2%
O=C1c2cccnc2C(=O)N1c1cccc(-c2nc3ccccc3o2)c1 | 43.9% | >57 | -5.6% | -0.8%
c1cc(CN2CCCCC2)cc(OCCCNc2nc3ccccc3s2)c1 | 74.5% | >57 | 25.1µM*! | -0.5%
CCC1(CC)C(=O)NC(=NCCc2c[nH]c3ccccc23)NC1=O | 5.1% | >57 | ? | -0.5%
CCC(C)SCc1nc2ccccc2[nH]1 (stereo not drawn) | -11.7% | nt | 5.4% | -4.4%
CCc1nc2ccccc2c(C(=O)OCC(=O)Nc2ccc(S(=O)(=O)N3CCOCC3)cc2)c1C | 51.9% | >57 | 12.6µM* | -3.0%
Nc1nc2ccc(S(=O)(=O)c3ccc4nc(N)sc4c3)cc2s1 | 12.6µM* | >57 | -5.2% | -4.9%
CC(=O)c1cccc(NC(=O)CC2Oc3ccc(C)cc3NC2=O)c1 (stereo not drawn) | 3.98µM*[single pt active] | >57 | -5.0% | 7.8%
CCCNC(=O)c1noc2c1CCc1ccccc1-2 | 3.16µM*[single pt active] | >57 | -6.3% | 13.8%
CCC(=O)N1CCc2cc(S(=O)(=O)NC(Cc3ccccc3)C(=O)NC3CCCC3)ccc21 (stereo not drawn) | 17.8% | >57 | 5.5% | -3.4%
CCCCCCCCCCCCCCCC(=O)NC[C@@H](COP(=O)([O-])OCC[N+](C)(C)C)OCC | 200.9% | ? | ? | -4.1%
O=C(CSc1nc(-c2ccc(F)cc2)cs1)NC(=O)NCc1ccco1 | 3.16µM* | >57 | -19.0% | -0.4%

Screening results from PubChem BioAssay.
